# JMJD2A Tudor inh – inhibitors of human JMJD2A Tudor domain | AlphaScreen JMJD2A-Tudor / H3K4me3 peptide binding | Potency, µM (highest dose often 114 µM), inactives show at the highest dose activity change, negative = inhibition, actives largely listed as inhibitors | 390,000 compounds, 4.4% hits | AID 504339; note: % is set by controls: 0 for no effect and ±100 for the full control effect; nearly all actives have a fitted effect of over 50% in size
# HP1b binding inh – blocks HP1-beta chromodomain binding to methylated histone tails; P83916; AlphaScreen HP1-beta / biotin-H3K9me3 peptide binding; Potency, µM (doses to about 114 µM), for inactives: top-dose activity change, negative = inhibition, most hits filed as inhibitors; 390,000 compounds, 0.56% hits; AID 540317; note: nearly all actives have a fitted effect of over 70% in size
#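 HP1-beta protein (50 nM final) preincubated 30 min at room temperature with biotinylated H3(1-18)K9me3 peptide (50 nM) in PBS pH 7.4, 0.01% Tween-20, then compound added for 30 min. AlphaScreen streptavidin donor/nickel chelate acceptor beads (10 ug/mL final), 30 min dark, luminescence read.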
# Sfp PPTase inh – inhibitors of Bacillus subtilis Sfp phosphopantetheinyl transferase; 310,000 compounds, 3.5% hits; Biochemical Sfp PPTase activity, qHTS; Potency, µM, for inactives: largest response in the series, negative = inhibition, usual class: inhibitors;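 note: the enzyme is Sfp with the accession as filed and its product quenches rhodamine fluorescence; 0% = enzyme reaction without inhibitor and -100% = no enzyme wells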
#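 After 15 min at room temperature with compound, 15 nM Sfp received 5 uM rhodamine-CoA plus 12.5 uM BHQ-2-ybbR (50 mM Hepes pH 7.6, 10 mM MgCl2). Rate came from the fluorescence difference over 30 min, ex 525/em 598 nm.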
# BAZ2B inh – BAZ2B (human) inhibition | AlphaScreen BAZ2B-H3K14Ac peptide displacement | 360,000 compounds, 4.4% hits | Potency, µM (highest dose often 114 µM), for the others: top-dose activity change, negative = inhibition, actives largely listed as inhibitors; note: % is set by controls: 0 for no effect and ±100 for the full control effect; nearly all actives have a fitted effect of over 60% in size
#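 AlphaScreen luminescence quantifies BAZ2B engagement of H3K14Ac peptide; the protein and biotinylated peptide are both at 50 nM final, buffer PBS pH 7.4 with 0.01% Tween-20, all steps at room temperature.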
# G9a inh – G9a (human) methyltransferase inhibition. G9a H3K9 monomethylation, AlphaScreen, 2 h. Potency, µM (highest dose often 102 µM), for inactives: at the highest dose activity, negative = inhibition, hits mostly inhibitors. 350,000 compounds, 8.8% hits. AID 504332; note: % is set by controls: 0 for no effect and ±100 for the full control effect; nearly all actives have a fitted effect of over 75% in size
#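 G9a (20 nM) preincubated 15 min RT with compounds, then 500 nM biotinylated H3K9 peptide and 20 uM SAM added; 2 h RT reaction. Monomethyl-H3K9 product detected by AlphaScreen with anti-H3K9me1 antibody, streptavidin donor and anti-rabbit IgG acceptor beads.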
# Numbers without * were called inactive; ? = inconclusive; . = no result given; ! = a repeat was not active; [ ] = remark or other dose. In the library only some 12% were active in any assay of this set; here they are far more common. Calls come from the whole dose curve; as a rule, active = well fitted curve in the direction sought with a large enough effect; inconclusive = small, poorly fitted or top-dose-only effect, or another doubt; inactive = no such curve, though single readings can be large; an effect the other way counts as inactive or inconclusive. Potency is the fitted concentration of half-maximal effect.
SMILES,JMJD2A Tudor inh,HP1b binding inh,Sfp PPTase inh,BAZ2B inh,G9a inh
O=C1NC(=S)N(c2ccccc2F)C(=O)/C1=C\c1cccs1,50.1µM*,-12.2%,11.2µM*,50.1µM*,1.26µM*
CC1CCCC(C)N1C(=O)CSc1nnc(NC(=O)c2cccs2)s1 (centres undefined),-5.3%[57.1 µM],37.5%,8.2%,-6.2%,50.1µM*
CC(=O)O[C@H]1CCC2C3CC[C@H]4[C@@H](O)[C@H](O)CC[C@]4(C)C3CC[C@@]21C (some centres undefined),-2.1%,38.1%,.,.,.
CCOc1ccc(N2C(=O)/C(=C/c3ccco3)C(=O)NC2=S)cc1,0.794µM*,1.58µM*,35.5µM*,28.2µM*,16.1%[0.501 µM]
CN(C(=O)Cc1ccc(Cl)c(Cl)c1)C(CN1CCCC1)c1cccc(OCC(=O)O)c1 (centres undefined),-19.3%,48.0%,-6.7%,10.3%,49.3%[12.7 µM]
O=c1[nH]c(=S)n(Cc2ccc(F)cc2)c(O)c1C=NCCCn1ccnc1,-20.6%,13.8%,13.0%,-25.9%,-29.4%
CCOP(=O)(Cc1cc(C(C)=O)c(C)o1)OCC,-23.2%,17.6%,?,-14.8%,8.91µM*
N#CCCn1cc(C(=O)Nc2ccc(F)cc2)c(-c2ccccc2)n1,-21.3%,25.8%,10.9%,7.6%,.
COc1cc2c3cc1Oc1cc(ccc1O)C[C@@H]1c4c(cc(OC)c(O)c4Oc4ccc(cc4)C[C@H]3N(C)CC2)CCN1C,?,-6.2%,-4.6%,44.7µM*,?
CCCC(=O)c1cc(CP(=O)(OCC)OCC)oc1C,-12.8%,32.1%,?,-11.4%,7.94µM*
CC(=O)Nc1nnc(SCC(=O)NCCOc2ccccc2)s1,-18.3%,-4.5%,-11.0%,?,?
O=c1[nH]cnc2nc(-c3ccc(N(CCCl)CCCl)cc3)[nH]c12,-20.7%,9.3%[57 µM],.,.,.
CCC(C)n1c(O)c(/C=N/NC(=O)c2ccncc2)c(=O)[nH]c1=S (centres undefined),?,48.3%,10.9%,56.2µM*,22.0%[59 µM]
COc1cc2c3cc1Oc1c(OC)c(OC)cc4c1[C@H](Cc1ccc(cc1)Oc1cc(ccc1O)C[C@H]3N(C)CC2)N(C)CC4,?,-12.4%,.,.,.
CCOP(=O)(Cc1ccccc1)OCC,0.0%,39.2%,.,-0.4%,4.8%[2.33 µM]
CON(C)C(=O)Nc1ccc(Br)cc1,.,.,7.9%,.,.
OCC(O)[C@H]1O[C@@H]2O[C@H](C(Cl)(Cl)Cl)O[C@@H]2[C@H]1O (some centres undefined),.,.,5.6%,.,?
COc1ccc2cc1Oc1ccc(cc1)C[C@H]1c3cc(c(OC)cc3CCN1C)Oc1c(OC)c(OC)cc3c1[C@H](C2)N(C)CC3,50.1µM*,-21.9%,-1.3%,-31.8%,-36.8%[59 µM]
CC(=O)O[C@H]1CC[C@H]2[C@@H]3CCC4=CC(=O)CCC4=C3C=C[C@]12C,.,.,-1.9%,.,?
C=CCn1c(O)c(C(CC)=NCCN2CCN(C(=S)NC)CC2)c(=O)[nH]c1=O,0.7%,45.9%,14.8%,-11.7%,?
CCCN1CCc2cc(O)cc3c2[C@H]1Cc1ccc(O)c(O)c1-3,12.6µM*,11.2µM*,.,.,1.12µM*
CN1CCc2cc(O)cc3c2[C@H]1Cc1ccc(O)c(O)c1-3,7.94µM*,?,.,.,1.68µM*
O=C(Cc1ccccc1)Oc1coc(CSc2ncccn2)cc1=O,14.1µM*,18.4%,1.3%,.,-7.1%
C#C[C@]1(O)CCC2C3CCC4=C/C(=N/OCC(=O)NC(C)C(=O)NC(CCSC)C(=O)O)CC[C@]4(C)C3CC[C@@]21C (some centres undefined),-17.1%,44.7%,-23.3%,2.3%,56.2µM*
CCOc1ccc(-n2c(-c3ccoc3)nc3ccccc3c2=O)cc1,-6.6%,-0.6%,-27.2%,-17.9%,?
SMILES,JMJD2A Tudor inh,HP1b binding inh,Sfp PPTase inh,BAZ2B inh,G9a inh
CC(=O)O[C@H]1CCC2C3CCC4=CC(=O)CCC4=C3C=C[C@@]21C (some centres undefined),?,?,?,-6.8%,44.7µM*
O=C1OC(c2cc(I)c(O)c(I)c2)(c2cc(I)c(O)c(I)c2)c2ccccc21,.,.,39.8µM*,.,7.08µM*
O=S(=O)(c1ccc(Cl)cc1)c1cc(Cl)c(Cl)cc1Cl,.,.,-20.3%,.,.
CCC(C)n1c(O)c(/C=N/N2CCOCC2)c(=O)[nH]c1=S (centres undefined),-30.0%,8.9%,25.2%,-25.8%,?
CCc1n[nH]c(CCN)n1,?,10.0%,-16.5%,-13.1%,56.2µM*
O=C(O)/C=C\C(=O)Nc1ccc(Oc2ccc(Br)cc2)cc1,-14.0%,35.3%,9.2%,50.1µM*,?
CCC(C)n1c(O)c(/C=N/Nc2ccccc2)c(=O)[nH]c1=S (centres undefined),?,5.9%,44.7µM*,?,1.12µM*
COc1cc2c(cc1O)C[C@H]1c3c(cc(O)c(OC)c3-2)CCN1C,-17.3%,14.9%,8.8%,1.3%,-5.1%[59 µM]
CCn1c(O)c(/C=N/NC(=O)c2ccncc2)c(=O)[nH]c1=S,70.8µM*,47.7%,-6.5%,35.5µM*,-22.4%[59 µM]
CCCN1CCc2cccc3c2C1Cc1ccc(O)c(O)c1-3 (centres undefined),.,.,56.2µM*,.,1µM*
COC(=O)C1=C(c2cccc(C#N)c2)C[C@@H]2CC[C@H]1N2C(=O)NCc1cccc2ccccc12,-24.8%,24.4%,.,-5.5%,-4.1%[2.33 µM]
COc1ccccc1CN1CC[C@@]2(CCCN(C(=O)Oc3ccccc3)C2)C1,.,.,-2.0%,.,5.8%[12.7 µM]
O=C(O)Cc1cnc[nH]1,7.08µM*,19.6%,50.1µM*,.,9.47µM*!
Cc1ccccc1N1C(=O)/C(=C/c2ccco2)C(=O)NC1=S,.,.,20µM*,1.12µM*,1.78µM*
COc1ccccc1N1CCN(CCc2c[nH]c3cc4c(cc23)OCO4)CC1,25.1µM*,?,.,.,.
C[N+](C)(C)Cc1ccccc1,-12.4%,8.7%,10.9%,-7.3%,?
CCOP(=O)(Cc1ccc(C#N)o1)OCC,-8.7%,30.6%,8.3%,5.2%,?
CCN(CC)C(=S)NCCc1ccccc1,-9.1%,43.0%,-3.1%,-5.1%,-3.8%[12.7 µM]
COc1ccc(C(=O)C(C)(C)NO)cc1,50.1µM*,?,-5.7%,?,?
CCC(C)n1c(O)c(C=NCCc2ccccc2)c(=O)[nH]c1=S (centres undefined),-26.8%,31.9%,-9.4%,-26.2%,9.5%
CCN(CC)C1=NC(=[N+](CC)CC)c2ccccc21,-8.6%,9.7%,3.9%,12.1%,.
CCOP(=O)(OCC)c1cccc(O)c1,-14.4%,17.8%,-1.7%,13.1%,7.7%
O=C(N/N=C/c1c(O)n(Cc2ccc(F)cc2)c(=S)[nH]c1=O)c1ccncc1,100µM*,13.4%,-16.1%,79.4µM*,.
CCOc1ccc(N2C(=O)/C(=C\c3cccs3)C(=O)NC2=S)cc1,35.5µM*,22.8%,12.6µM*,-33.4%,7.08µM*
COC1(CS(=O)c2ccccc2)CCN(CCc2c[nH]c3ccc(F)cc23)CC1 (centres undefined),.,.,-2.9%,.,.
